Screening results from PubChem.
Sampled rows, rich in hits. Any-hit rate of the full collection: about 11%.
Sm TGR block: qHTS Assay for the Inhibitors of Schistosoma Mansoni Peroxiredoxins; Schistosoma mansoni thioredoxin glutathione reductase (TGR), Q962Y6; purified TGR, DTNB reduction, TNB absorbance 405 nm; Potency, µM (doses to about 114 µM), for the others: at the top dose activity change, negative = inhibition, actives largely listed as inhibitors; actives 3% (n = 360,000); AID 485364, 2010; also: % is scaled to controls: 0 for no effect and ±100 for the full control effect; nearly all actives have a fitted effect of over 60% in size
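TGR 20 nM + NADPH 100 uM (dispensed conc.), cpd preinc 15 min RT; start with NADPH (500 uM addition) then DTNB (15 mM addition). Kinetic TNB absorbance, 405 nm filter. Four-parameter Hill fit across titration.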
AMA1 RON2 block: qHTS for Inhibitors of AMA1-RON; Towards Development of Antimalarial Drug Lead: Primary Screen; AlphaScreen AMA1-biotinylated RON2 peptide binding; actives 0.2% (n = 360,000); Plasmodium falciparum AMA1 (3D7) - RON2 peptide interaction; Potency, µM (titrated, usually from 58.2 µM), inactives show at the highest dose activity change, negative = inhibition, most hits filed as inhibitors;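 also: 0% = vehicle wells and -100% = peptide control; nearly all actives have a fitted effect of over 45% in size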
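AMA1 (3D7) with his tag at 25 nM final met compounds first, then biotinylated RON2 peptide at 25 nM; detection used donor plus acceptor beads, 10 µg/mL apiece, read by AlphaScreen after 30 min at room temperature.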
NS1 inh: qHTS Assay for Inhibitors of Influenza NS1 Protein Function. Potency, µM (top dose mostly 46.1 µM), without a hit: top-dose activity, positive = more growth. actives 0.4% (n = 270,000). AID 2326, 2010; calls by dose curve; also: actives are rising curves; nearly all actives have a fitted effect of over 50% in size
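Read-out: OD600 growth recovery of NS1-expressing budding yeast. Cells grown overnight at 30C in -URA glucose medium, washed, resuspended and diluted 1:100 in 2% galactose assay medium, pH 6.0. Same strain lacking NS1 served as positive control.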
Pf growth 96h: Primary qHTS for delayed death inhibitors of the malarial parasite plastid, 96 hour incubation; P. falciparum luciferase reporter growth, 96 h; Potency, µM (titrated, usually from 28.7 µM), for the others: top-dose activity change, negative = inhibition, actives largely listed as inhibitors; actives 6.9% (n = 320,000); AID 504834, 2011; also: % is scaled to controls: 0 for no effect and ±100 for the full control effect
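Luminescence readout: decreased luciferase signal marks inhibited growth of reporter-expressing P. falciparum in infected red cells (2% hematocrit, 0.05% parasitemia final), exposed to compound two generations (96 h, 37 C, 5% CO2).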
Pf growth 48h: Primary qHTS for delayed death inhibitors of the malarial parasite plastid, 48 hour incubation. Potency, µM (series often up to 28.7 µM), for inactives: at the top dose activity change, negative = inhibition, actives largely listed as inhibitors. actives 5.9% (n = 310,000). P. falciparum luciferase growth in erythrocytes, 48 h; also: % is scaled to controls: 0 for no effect and ±100 for the full control effect
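Luciferase-expressing P. falciparum in infected erythrocytes (2% hematocrit, 0.1% parasitemia final) in RPMI 1640/0.5% Albumax were exposed to compound for 48 hours at 37 C, 5% CO2; growth read as luminescence.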
Numbers without * were called inactive; ? = inconclusive; . = no result shown; [ ] = another dose, or the depositor's remark. Unless noted, calls follow the shape of the dose curve; as a rule, active = well fitted curve in the direction sought with a large enough effect; inconclusive = small, poorly fitted or top-dose-only effect, or another doubt; inactive = no such curve, though single readings can be large; an effect the other way counts as inactive or inconclusive. Potency is read from the fitted curve at half-maximal effect.

SMILES	Sm TGR block	AMA1 RON2 block	NS1 inh	Pf growth 96h	Pf growth 48h
COc1ccc(C(=O)/C=C/Nc2ccc(S(=O)(=O)Nc3cc(OC)nc(OC)n3)cc2)c(OC)c1	?	-16.5%	4.8%	36.4%	1.65µM*
CC1(C)Cc2c(c(-c3ccco3)nc3sc4c(NCCCO)ncnc4c23)CO1	2µM*	-22.0%	-0.9%	4.15µM*	?
CCCc1cc(=O)[nH]c2nnc(SCCC(C)C)n12	12.4%	.	.	.	.
COc1cccc(C(=O)/C=C/Nc2ccc(S(=O)(=O)Nc3ccc(C(C)=O)cc3)cc2)c1	?	-4.4%[2.32 µM]	4.8%	13.1µM*	10.4µM*
CC(C)(CO)Cc1cc(C(C)(C)C)c(O)c(C(C)(C)C)c1	-8.4%	4.5%	-31.2%	?	?
CC(=O)c1ccc(NC(=O)c2cnn3ccccc23)cc1	-4.6%	-0.6%	-13.1%	10.4µM*	.
NC(=O)CC(NC(=O)c1ccc(Br)cc1)c1ccc(N2CCN(c3ccccc3)CC2)c([N+](=O)[O-])c1 (stereo not given)	10.8%	-24.8%	29.6%	-15.5%	14.6%
COc1ccc(N(CC(=O)NCC2CCCO2)S(=O)(=O)c2ccccc2)cc1OC (stereo not given)	3.5%	-2.8%	-3.8%	-11.1%	7.0%
COc1ccc2nc(-c3ccccc3)cc(C(=O)OCC(=O)N3CC(C)OC(C)C3)c2c1 (stereo not given)	2.7%	50.9%	.	?	11.7µM*
O/C=c1\ccc2cccc3nc(C(F)(F)F)nc1c23	3.16µM*	?	0.6%	31.5%	-2.0%
CCCCNC(=S)N=Nc1c(O)n(Cc2ccccc2)c2ccccc12	-5.1%	-14.2%	12.6%	10.4µM*	13.1µM*
CCN1C(C(=O)c2ccccc2)=C(OC(=O)c2ccc(OC)cc2)c2ccccc2S1(=O)=O	6.3%	.	.	.	.
Cc1ccc(NC(=O)c2sc3nc4c(c(-c5ccco5)c3c2N)CCC4)cc1	4.2%	15.3%	?	2.33µM*	?
CC(C)(O)C#Cc1ccc(C(=O)NCc2cccs2)s1	0.1%	0.0%	-5.6%	9.28µM*	16.9%
Cc1ccc(C23CC4CC(CC(C(=O)NC(C)C)(C4)C2)C3)cc1	2.1%	-2.4%	-16.9%	9.28µM*	-16.7%
CCc1cccc(NC(=O)CN(C)S(=O)(=O)c2ccc3c(c2)n(C)c(=O)c(=O)n3C)c1	-1.5%	.	.	.	.
O=C(O)CCn1c(C2CCCCC2)nc2ccccc21	0.0%	-5.3%	-2.8%	.	1.4%
Cc1ccc(OCCSc2nc3ccccc3n2CC(=O)N2CCOCC2)cc1C	5.9%	.	.	.	.
COc1cc(/C=C(\C#N)C(=O)NCC2CCCO2)ccc1OCC(=O)O (stereo not given)	-1.4%	14.2%	2.7%	2.33µM*	34.6%
CC(C)=CCN1CCN(Cc2ccc(C#CC(C)(C)O)s2)CC1CCO (stereo not given)	12.7%	1.9%	-0.1%	0.0%	2.0%
COc1cc(/C=C2\S/C(=N/S(=O)(=O)Cc3ccccc3)NC2=O)c([N+](=O)[O-])cc1OC	-23.7%	-11.9%	17.0%	8.28µM*	?
CC(C)(C)OC(=O)NCCCC[C@H](NC(=O)c1nc[nH]c1C(=O)NCC(=O)OCc1ccccc1)C(=O)OC(C)(C)C	-0.5%	168.7%	?	0.1%	?
CCc1ccc(CNC(=O)c2cc3ccccn3n2)cc1	-1.4%	.	.	.	.
O=C(CSC1=NS(=O)(=O)c2ccccc21)Nc1ccccc1	2.51µM*	10.0%	-113.0%	-3.9%	.
Cc1cccc(OCC(=O)Nc2cccc(C(=O)Nc3ccccc3C(=O)O)c2)c1	4.6%	-15.7%	17.8%	?	2.6%
SMILES	Sm TGR block	AMA1 RON2 block	NS1 inh	Pf growth 96h	Pf growth 48h
NC(=O)c1ccc(NC(=O)CSc2nnc(-c3ccncc3)n2Cc2ccco2)cc1	-1.0%	-27.1%	-0.8%	7.1%	3.4%
COc1cc(C2c3cc4c(cc3C(O[C@@H]3OC5COC(c6cccs6)OC5C(O)C3O)C3COC(=O)C23)OCO4)cc(OC)c1O (stereo not given in full)	.	.	.	0.477µM*	0.536µM*
COc1ccc(CSc2nnc(Cc3sc(-c4ccccc4)nc3-c3ccccc3)o2)cc1	-28.3%	16.8%	7.9%	2.08µM*	11.7µM*
Cc1cccc(S(=O)(=O)c2c(N)n(/N=C/c3ccccc3)c3nc4ccccc4nc23)c1	-0.2%	1.6%	4.6%	24.5%	.
Cc1c(/C(O)=C2/C(=O)C(=O)N(CCN3CCOCC3)C2c2cccs2)cnn1-c1ccccc1 (stereo not given)	35.5µM*	0.0%	-1.2%	122.2%	80.9%
COc1cccc(Cn2c(=O)n(-c3cccc(Cl)c3)c(=O)c3c4c(sc32)CN(C(C)=O)CC4)c1	18.0%	.	.	.	.
CC(=O)Nc1sc(C)c(C)c1C(=O)OCC(=O)NC(C)c1ccccc1 (stereo not given)	1.6%	0.4%	.	?	?
O=C(COC(=O)c1ccc2ncsc2c1)Nc1ccccc1Br	-2.2%	5.3%	.	10.4%	60.2%
CC(C)(C)c1ccc(-c2nn(CCC#N)cc2/C=N/O)cc1	15.3%	-0.9%	.	17.6%	11.5%
Cc1ccc(-n2nc(C)c3c(C)c(CCC(=O)NC(C)c4ccccc4)c(C)nc32)cc1 (stereo not given)	2.9%	-1.7%	-11.1%	9.28µM*	.
Cc1ccc([N+](=O)[O-])cc1NC1OC(CO)C(O)C1O (stereo not given)	?	13.9%	5.7%	21.7%	12.7%
CCC(C)NC(=O)CCc1c(C)nc2c(c(C)nn2-c2ccc(C)cc2)c1C (stereo not given)	0.7%	.	.	.	.
COc1ccc(-n2c(Cc3cccn3C)nnc2SCC(=O)Nc2cc(Cl)ccc2OC)cc1	-16.3%	-18.0%	-4.0%	?	10.4µM*
COc1ccc(/C=C2\CCCc3c2nc2ccccc2c3C(=O)O)cc1OC	20µM*	.	6.0%	34.9%	13.4%
Cc1cc(Cl)ccc1NS(=O)(=O)c1ccc2c(c1)CCN2S(C)(=O)=O	12.1%	.	.	.	.
O=C(O)C1CCN(C(=O)CSc2nc3cc(Cl)ccc3c(=O)n2Cc2ccccc2)CC1	-8.7%	-1.7%	29.8%	?	?
Cc1sc2nc(CN3CCCCC3)nc(N3CCN(C(=O)c4ccco4)CC3)c2c1C	-26.6%	5.9%	.	?	7.38µM*
c1ccc(N2CCN(c3nc(-c4ccccn4)nc4ccccc34)CC2)cc1	5.9%	-10.7%	-66.3%	2.94µM*	1.85µM*
C=CCN(CC=C)S(=O)(=O)c1ccc(NC(=S)NC(=O)c2ccco2)cc1	?	8.4%	10.0%	.	?
O=C(Cc1cccs1)NC1CCCC1	47.0%	3.5%	3.0%	16.2%	35.5%
Cc1ccc(C23CC4CC(CC(C(=O)NC(C)C(=O)O)(C4)C2)C3)cc1 (stereo not given)	4.8%	15.8%	13.3%	38.9%	-9.7%
COc1ccc(C(=O)Cn2c(C(=O)/C=C/c3ccccc3)nc3ccccc32)cc1	4.3%	-10.8%	?	.	10.4µM*
CN1CCN(c2nc(N(C)C)oc(=O)c2C#N)CC1	-13.9%	-11.8%	4.6%	0.0037µM*	-13.3%
